# Where “and” joins values, the source holds several entries; their conditions need not be identical. Equal values may be shown once. Calls of active or inactive are those of the source.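 Rule for the calls, unless noted: active = z-score of at least 1.8 in each of two replicates, scored against plate mean and spread of sample wells; inactive = the rest.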
# Key:
# [1] = yeast 75Q aggregation reduction – 75Q-TubU reporter (AID 1593); details: Yeast 75Q polyglutamine aggregation reporter
# [2] = blockers of cytochrome c efflux from mitochondria – biochemical, purified mitochondria (AID 1603); details: stronger effect = lower value;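 note: mouse liver mitochondria challenged with calcium chloride; signal normalized to the plate average as 100%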
# [3] = polyglutamine aggregate formation blockers (AID 1604); details: polyglutamine-induced protein aggregation inhibition assay; stronger effect = higher value; tested at 2.5 µM
# [4] = Wnt pathway potentiators raising nuclear beta-catenin – imaging, WNT3A-conditioned medium, mouse C2C12, NPC library, primary screen (AID 1117326; in the data active = nuclear beta-catenin stimulation mostly above about 4.2%, no sharp cut-off; inactive = mostly below about 10%); details: stronger effect = higher value
# [5] = stimulators of insulin release from INS-1E, primary screen, cell-based, 5 mM glucose, NPC library (AID 1117329;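 active = compound raises insulin release from rat beta cells at 5 mM glucose, no numeric limit stated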); details: rat INS-1E insulin secretion, at 10 µM, stronger effect = higher value
# [6] = growth inhibition of GSK3B-pretreated HCT116 cells – cell-based, CellTiter-Glo, 0.2 to 20 µM (AID 1117336;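 active = compounds lowering colon cancer cell viability after pretreatment blocking the GSK3B kinase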); details: HCT116 viability after GSK3B inhibitor, at 20 µM, stronger effect = higher value
# [7] = inhibition of endothelial tube formation, primary screen, imaging, VEGF stimulated, CD31 staining, tube area, NPC library (AID 1117340;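 active = compound that reduces growth-factor-driven endothelial tube area in a mixed cell culture, no cutoff stated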); details: VEGF-stimulated ADSC/ECFC co-culture, at 10 µM, stronger effect = higher value
# [8] = GLP1 release stimulators, primary, NCI-H716, NPC library (AID 1117341;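 active = compound raises GLP1 secretion from the human gut endocrine cells, with no numeric limit stated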); details: NCI-H716 cells, at 10 µM, stronger effect = higher value
# [9] = HCT116 colon cancer cell growth inhibition, primary screen, CellTiter-Glo luminescence, NPC library (AID 1117342;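 active = compounds that lower survival of HCT116 colon cancer cells in the luminescence readout, no numeric limit stated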); details: at 20 µM (top of the series)
# [10] = reduced SW480 viability measured with CellTiter-Glo, NPC library, primary (AID 1117343;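 active = compounds that lower viability of the colon cancer cells in the luminescence readout, with no numeric limit stated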); details: CellTiter-Glo luminescence; at 20 µM (top of the series)
# [11] = NPC library primary testing for decreased DLD-1 cell viability via CellTiter-Glo (AID 1117346;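 active = compounds that lower survival of DLD-1 colon cancer cells in the luminescence readout, no cutoff given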); details: DLD-1 viability, CellTiter-Glo luminescence; at 20 µM (top of the series)
# [12] = target: 6-phosphogluconate dehydrogenase, decarboxylating (Homo sapiens) (UniProt P52209); assay: inhibition of human phosphogluconate dehydrogenase – biochemical, recombinant enzyme, NADPH absorbance, primary screen (AID 1159550;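 active = at least 20% inhibition of 6-phosphogluconate dehydrogenase activity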); details: recombinant 6PGD, NADPH absorbance 341 nm; at 10 µM; stronger effect = higher value
# [13] = EMT-state selective cytotoxicity in co-culture – imaging, PC-3E GFP, TEM4-18 mCherry, primary screen (AID 1345086;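 active = compounds killing one labelled cell type while sparing the other, by normalised counts and ratio limits, not self-fluorescent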;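 for all read-outs here: cells exposed to compound for 72 h before imaging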;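 for red/green cell ratio (normalised): normalised mesenchymal count divided by normalised epithelial count so high means epithelial killing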); details: PC-3E GFP / TEM4-18 mCherry co-culture, imaging cell counts, at 1 µM; for red/green cell ratio (normalised): actives lie on both sides
# [14] = test system: Aerobactin synthetase IucA (Klebsiella pneumoniae hvKP1); assay: IucA enzyme inhibition, primary screen, biochemical, Spectrum library (AID 1346200; call rule not given here;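 note: 100% = wells without compound and 0% = wells lacking enzyme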); details: malachite green pyrophosphate, A620, at 8 µM, stronger effect = lower value
# [15] = viability loss with induced miR-34 in A549 – imaging, A549 dox-inducible miR-34, nuclei and caspase counts, primary screen (AID 1347080;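 active = compounds whose cell count with miR-34 switched on is under 0.7 times the count with it off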); details: A549 miR-34 inducible, Hoechst nuclei count, 48 h
# [16] = target: Mitogen-activated protein kinase 7 (Homo sapiens) (UniProt Q13164); assay: Gal4-ERK5 driven luciferase induction – cell-based, HTS, primary screen (AID 1508626;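 active = luciferase signal above three times the same-plate solvent-only control wells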;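 note: luciferase driven by Gal4-ERK5 fusion binding five Gal4 sites before minimal TATA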); details: HeLa Gal4-ERK5 transactivation, 18 h, at 5 µM, stronger effect = higher value
# [17] = galactose survival enhancers in mitochondrial complex I cybrids – cell-based, galactose medium, ATP luminescence, primary screen (AID 1645843); details: complex I mutant cybrid cells, 72 h, stronger effect = higher value;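 note: positive z means more ATP and so rescue of galactose-driven cybrid death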
# [18] = P. berghei load reduction in hepatocytes – cell-based, HepG2, luciferase luminescence, HepG2 viability, primary screen (AID 624349; in the data active = parasite load remaining mostly below about 12%, no sharp cut-off; inactive = mostly above about 10%;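 note: 100% = mean of DMSO negative control wells on the same plate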); details: P. berghei liver stage in HepG2, luciferase luminescence, concentration not given here; parasite load remaining: stronger effect = lower value; viability: measured here: HepG2 viability without parasites
# [19] = MELAS cybrid and Rieske KO viability enhancers – cell-based, MELAS cybrids, Rieske KO mouse fibroblasts, CellTiter-Glo, primary screen (AID 1508586;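 active = mean z-score across replicates of 1.96 or higher in either the MELAS or the Rieske mutant cell line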;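 note: z relative to plate mean and SD of compound and empty wells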); details: low glucose
# [20] = target: NAD(+) hydrolase SARM1 (Homo sapiens) (UniProt Q6SZW1); assay: blocking NAD cleavage by SARM1 SAM-TIR – cell lysate, NAD-Glo luminescence (AID 1508614;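 active = compound whose remaining NAD level is above about 45 nM, limit read from the data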;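 note: higher remaining NAD means stronger inhibition of SARM1 NADase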); details: SAM-TIR HEK293T lysate NADase, at 1 µM, stronger effect = higher value
# [21] = measured here: epithelial PC-3E GFP cell survival
# [22] = measured here: mesenchymal TEM4-18 mCherry cell survival
# [23] = measured here: relative caspase fold change +Dox/-Dox
# [24] = measured here: total cells with miR-34 induction, stronger effect = lower value
# [25] = measured here: total cells without miR-34 induction
# [26] = MELAS cybrid survival, CellTiter-Glo 48 h, stronger effect = higher value
# [27] = Rieske KO mouse fibroblast survival, CellTiter-Glo 72 h
# Mitogen-activated protein kinase 7 (Homo sapiens), sequence (Q13164 whole entry, looked up, the tested form may be a part): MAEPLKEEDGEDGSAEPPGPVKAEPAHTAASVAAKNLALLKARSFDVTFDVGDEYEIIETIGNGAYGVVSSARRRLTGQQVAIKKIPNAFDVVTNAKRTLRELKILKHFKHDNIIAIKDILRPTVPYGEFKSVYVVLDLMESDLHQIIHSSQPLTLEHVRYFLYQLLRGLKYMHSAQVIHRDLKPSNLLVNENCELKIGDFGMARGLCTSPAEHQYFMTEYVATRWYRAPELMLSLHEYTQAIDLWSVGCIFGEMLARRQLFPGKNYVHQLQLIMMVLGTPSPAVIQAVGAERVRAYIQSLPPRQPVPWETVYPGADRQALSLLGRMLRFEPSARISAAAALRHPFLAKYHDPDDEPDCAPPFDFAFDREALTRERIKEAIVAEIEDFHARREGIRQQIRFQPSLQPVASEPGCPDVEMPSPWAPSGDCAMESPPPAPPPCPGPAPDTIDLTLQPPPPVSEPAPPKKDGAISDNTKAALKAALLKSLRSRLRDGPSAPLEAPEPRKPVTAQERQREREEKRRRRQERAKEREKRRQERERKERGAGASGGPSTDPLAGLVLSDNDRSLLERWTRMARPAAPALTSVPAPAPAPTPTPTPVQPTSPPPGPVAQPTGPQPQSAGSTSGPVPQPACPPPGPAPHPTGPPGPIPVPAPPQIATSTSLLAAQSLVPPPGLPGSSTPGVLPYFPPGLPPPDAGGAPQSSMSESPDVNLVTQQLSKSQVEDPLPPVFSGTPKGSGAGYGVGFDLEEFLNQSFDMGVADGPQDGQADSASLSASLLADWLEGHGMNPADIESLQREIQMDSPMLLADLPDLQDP
# NAD(+) hydrolase SARM1 (Homo sapiens), sequence (Q6SZW1 whole entry, looked up): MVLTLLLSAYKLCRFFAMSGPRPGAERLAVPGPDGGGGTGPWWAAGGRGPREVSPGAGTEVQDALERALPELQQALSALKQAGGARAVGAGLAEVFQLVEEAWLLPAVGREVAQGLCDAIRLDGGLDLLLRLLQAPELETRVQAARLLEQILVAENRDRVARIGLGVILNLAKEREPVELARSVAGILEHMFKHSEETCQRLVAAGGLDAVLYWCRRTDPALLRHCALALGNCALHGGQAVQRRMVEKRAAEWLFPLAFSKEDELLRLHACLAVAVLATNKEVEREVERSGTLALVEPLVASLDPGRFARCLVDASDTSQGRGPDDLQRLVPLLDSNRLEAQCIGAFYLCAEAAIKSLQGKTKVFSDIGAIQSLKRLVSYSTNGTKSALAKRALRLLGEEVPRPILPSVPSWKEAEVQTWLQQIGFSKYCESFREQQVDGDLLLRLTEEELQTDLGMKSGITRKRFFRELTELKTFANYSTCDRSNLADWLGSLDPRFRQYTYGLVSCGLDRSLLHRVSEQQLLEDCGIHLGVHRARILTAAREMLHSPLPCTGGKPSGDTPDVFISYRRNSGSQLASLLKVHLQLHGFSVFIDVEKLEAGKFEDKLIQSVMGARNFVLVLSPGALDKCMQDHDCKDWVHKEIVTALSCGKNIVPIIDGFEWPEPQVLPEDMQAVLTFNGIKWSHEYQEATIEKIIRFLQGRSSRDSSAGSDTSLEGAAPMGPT
# 6-phosphogluconate dehydrogenase, decarboxylating (Homo sapiens), sequence (P52209 whole entry, looked up): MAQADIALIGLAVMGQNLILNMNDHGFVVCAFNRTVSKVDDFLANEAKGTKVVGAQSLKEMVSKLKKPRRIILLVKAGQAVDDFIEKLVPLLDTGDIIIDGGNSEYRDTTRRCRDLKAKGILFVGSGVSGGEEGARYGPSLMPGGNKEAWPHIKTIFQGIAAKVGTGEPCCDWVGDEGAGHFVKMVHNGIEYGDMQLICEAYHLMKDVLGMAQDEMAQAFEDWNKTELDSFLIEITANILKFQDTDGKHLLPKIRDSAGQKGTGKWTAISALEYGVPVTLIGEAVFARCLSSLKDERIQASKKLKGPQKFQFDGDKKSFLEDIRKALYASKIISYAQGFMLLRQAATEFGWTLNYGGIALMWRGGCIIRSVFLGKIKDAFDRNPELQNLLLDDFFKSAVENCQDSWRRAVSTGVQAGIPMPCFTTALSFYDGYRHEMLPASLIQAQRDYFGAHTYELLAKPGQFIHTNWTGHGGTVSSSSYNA
structure (smiles),measurement,setting,value
C=C(C)[C@H]1Cc2c(ccc3c2O[C@@H]2COc4cc(OC)c(OC)cc4[C@@H]2C3=O)O1,score,[1],3.23
same,cytochrome c release ratio,[2],1.15
same,inhibition of aggregation,[3],33.3%
same,nuclear beta-catenin stimulation,[4]; at 10 µM,92.8% (active)
same,nuclear beta-catenin stimulation,"[4]; stimulation, at 2 µM",43.8%
same,insulin secretion stimulation,[5],-0.1% (inactive)
same,viability decrease,[6],4.4% (inactive)
same,tube area decrease,[7],107% (active)
same,GLP1 secretion stimulation,[8],2.2% (inactive)
same,inhibition of viability,[9],60.6% (active)
same,viability decrease (inhibition),[10],88.3% (active)
same,viability decrease (inhibition),[11],83.4% (active)
same,inhibition,[12],10.4% (inactive)
same,red/green cell ratio (normalised),[13],1.19 (inactive)
same,normalised cell number,[13]; [21],0.27
same,normalised cell number,[13]; [22],0.32
same,activity remaining,[14],92.3% (inactive)
same,fold change,[15]; stronger effect = lower value,1.11 (inactive)
same,fold change,[15]; [23],0.665
same,cell count,[15]; [24],1680
same,cell count,[15]; [25],1510
same,luciferase signal,[16],52 AU (inactive)
same,z-score,[17],-1.29 (inactive)
c1ccc2nc(N3CCNCC3)ccc2c1,score,[1],1.22
same,cytochrome c release ratio,[2],0.9
same,inhibition of aggregation,[3],63.9%
same,parasite load remaining,[18],73.5% (inactive) and 55.7% (inactive) and 53.7% (inactive)
same,viability,[18],107% and 72.2% and 102%
same,nuclear beta-catenin stimulation,[4]; at 10 µM,0.1% (inactive)
same,nuclear beta-catenin stimulation,"[4]; stimulation, at 2 µM",-1.9%
same,insulin secretion stimulation,[5],4% (inactive)
same,viability decrease,[6],41.7% (inactive)
same,tube area decrease,[7],-4.1% (inactive)
same,GLP1 secretion stimulation,[8],3.6% (inactive)
same,inhibition of viability,[9],56.9% (active)
same,viability decrease (inhibition),[10],54.9% (active)
same,viability decrease (inhibition),[11],25% (inactive)
same,inhibition,[12],9.28% (inactive)
same,red/green cell ratio (normalised),[13],1.18 (inactive)
same,normalised cell number,[13]; [21],1.13
same,normalised cell number,[13]; [22],1.34
same,activity remaining,[14],124% (inactive)
same,fold change,[15]; stronger effect = lower value,0.855 (inactive) and 0.953 (inactive) and 0.849 (inactive)
same,fold change,[15]; [23],1.3 and 0.736 and 5.89
same,cell count,[15]; [24],9120 and 9090 and 11300
same,cell count,[15]; [25],10700 and 9530 and 13400
same,z-score,[19]; [26],0.387 (inactive)
same,z-score,[19]; [27],0.0895
same,remaining NAD,[20],10 nM (inactive)
same,luciferase signal,[16],28 AU (inactive)
same,z-score,[17],-0.47 (inactive)
O=C(O)CCCc1ccc(N(CCCl)CCCl)cc1,score,[1],-0.24
same,cytochrome c release ratio,[2],1.24
same,inhibition of aggregation,[3],81.4%
same,nuclear beta-catenin stimulation,[4]; at 10 µM,3.6% (inactive)
same,nuclear beta-catenin stimulation,"[4]; stimulation, at 2 µM",-1.1%
same,insulin secretion stimulation,[5],-0.1% (inactive)
same,viability decrease,[6],49.8% (inactive)
same,tube area decrease,[7],87% (active)
same,GLP1 secretion stimulation,[8],-0.8% (inactive)
same,inhibition of viability,[9],8.83% (inactive)
same,viability decrease (inhibition),[10],3.9% (inactive)
same,viability decrease (inhibition),[11],2.6% (inactive)
same,inhibition,[12],-1.4% (inactive)
same,red/green cell ratio (normalised),[13],0.75 (inactive)
same,normalised cell number,[13]; [21],1.2
same,normalised cell number,[13]; [22],0.9
same,activity remaining,[14],115% (inactive)
same,z-score,[19]; [26],-0.116 (inactive) and 0.451 (inactive)
same,z-score,[19]; [27],-0.284 and -0.412
same,remaining NAD,[20],10 nM (inactive)
same,luciferase signal,[16],144 AU (inactive)
same,z-score,[17],-0.065 (inactive) and 0.565 (inactive)
O=C(CCCN1CCC2(CC1)C(=O)NCN2c1ccccc1)c1ccc(F)cc1,score,[1],1.06
same,cytochrome c release ratio,[2],1.21
same,inhibition of aggregation,[3],87%
same,nuclear beta-catenin stimulation,[4]; at 10 µM,0.4% (inactive)
same,nuclear beta-catenin stimulation,"[4]; stimulation, at 2 µM",5.7%
same,insulin secretion stimulation,[5],1.8% (inactive)
same,viability decrease,[6],51.6% (active)
same,tube area decrease,[7],-3.9% (inactive)
same,GLP1 secretion stimulation,[8],8% (inactive)
same,inhibition of viability,[9],60.5% (active)
same,viability decrease (inhibition),[10],95.2% (active)
same,viability decrease (inhibition),[11],83.7% (active)
same,inhibition,[12],-2.11% (inactive)
same,red/green cell ratio (normalised),[13],1.18 (inactive)
same,normalised cell number,[13]; [21],0.93
same,normalised cell number,[13]; [22],1.1
same,activity remaining,[14],110% (inactive)
same,z-score,[19]; [26],0.0809 (inactive) and 0.865 (inactive)
same,z-score,[19]; [27],-0.502 and 0.666
same,remaining NAD,[20],10 nM (inactive)
same,luciferase signal,[16],60 AU (inactive)
same,z-score,[17],-1.13 (inactive) and 1.23 (inactive) and -1.53 (inactive)

# Source: PubChem BioAssay
